# Assay outcomes from PubChem BioAssay.
# Rows were chosen to be rich in hits. Some 6.9% of all compounds tested hit in one or more screens of this group.
# Mdm2-MdmX inh: inhibitors of human Mdm2-MdmX association, primary screen, cell-based, luminescence, split luciferase, SaOS-2, uHTS; inhibition, % at 8 µM; AID 485346, 2010; SaOS-2 split-luciferase Mdm2/MdmX complementation; 3% of 330,000 active; Protein Mdm4 (Homo sapiens) + E3 ubiquitin-protein ligase Mdm2 (Homo sapiens), …;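 active means inhibition of at least 50% at 8 µM in the primary screen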
# SKKanGAS inh: S. pyogenes SKKanGAS growth inhibitors in kanamycin, primary screen, streptokinase expression inhibitor project, SKKanGAS strain, BacTiter-Glo luminescence | inhibition, % at 7.5 µM | AID 1662, 2009 | 6 h | 1.3% of 300,000 active;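 active means mean replicate score, as percent of positive control median, at least 50; inconclusive means mean below 50 but one replicate at or above 50; inactive means mean and every replicate below 50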;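 further: strain carries kanamycin resistance gene driven by streptokinase promoter and grows in 40 µg/ml kanamycin; loss of luminescence reflects streptokinase promoter inhibition or plain growth inhibition; 0% = median of DMSO wells and 100% = positive control at its reference dose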
# MPTP inh: mitochondrial permeability transition pore inhibitors, primary screen, biochemical, isolated mouse mitochondria, absorbance; AID 602449, 2012; Ca2+ swelling absorbance, 30 min; inhibition, % at 10 µM; 1.4% of 360,000 active;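 active means inhibition of 50% or more, scaled per plate between neutral and stimulator controls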;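 further: 0% = DMSO wells given calcium and 100% = 1 mM EGTA wells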
# NR3A LBD binder: binders of NR3A ligand-binding domain, primary screen, biophysical, differential scanning fluorimetry, uHTS; 2.5% of 340,000 active; NR3A LBD differential scanning fluorimetry, Tm shift; 0% = protein alone, 100% = glycine-bound protein; Glutamate receptor ionotropic, NMDA 3A (GRIN3A) ligand-binding domain; Tm shift relative to glycine control, % at 25 µM;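 active means melting temperature shift of at least 10% of the positive control shift, at one fixed dose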
# CSC inhib: cancer stem cell viability inhibitors, primary screen, luminescence | cancer stem cell-like cells viability | inhibition, % at 7.5 µM | 1.1% of 300,000 active | AID 2717, 2010; in the data active means inhibition above about 75%; inconclusive means no clear call, values can overlap the other calls; tested in HMLE shEcad cells
# Beta cell apopt: inhibitors of cytokine-induced beta cell apoptosis, primary screen, luminescence | INS-1E cytokine-induced death, ATP luminescence, 48 h; percent of positive-control rescue, neutral wells zero | 0.8% of 300,000 active | protection from apoptosis, % (test concentration not listed);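 active means Every replicate reaches about 75%, or at least half do and their mean reaches it too, limit read from the data; inconclusive means At least half of replicates reach the limit but their mean does not; inactive means Under half of replicates reach the limit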;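 further: 0% = cytokine-treated negative control wells and 100% = positive control rescue; higher means more ATP so stronger rescue from cytokine killing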
# MPTP counter: fluorescence retest of MPTP screen hits in isolated mitochondria, single concentration; shares compounds with MPTP inh; inhibition, % at 10 µM; membrane potential, Rhodamine 123 fluorescence; 78% of 5,000 active; in the data active means inhibition above about 22%;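 further: 0% = DMSO vehicle and 100% = positive control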
# MPTP abs DR: mitochondrial permeability transition pore inhibitors, dose response, biochemical, absorbance, uHTS hits; shares compounds with MPTP inh; isolated mitochondria swelling; IC50, µM; 58% of 780 active; in the data active means IC50 below about 20 µM
# MPTP counter DR: fluorescent counter-screen in isolated mitochondria, dose response, counter-screen for MPTP inhibitor project, biochemical, fluorescence, uHTS hits; isolated mitochondria counterscreen, fluorescence read-out; shares compounds with MPTP inh; AID 651564, 2012; IC50, µM; 49% of 780 active; in the data active means IC50 below about 80 µM
# * marks the source's active call; other numbers are inactive results; ? = inconclusive; / = not tested or not shown.
SMILES,Mdm2-MdmX inh,SKKanGAS inh,MPTP inh,NR3A LBD binder,CSC inhib,Beta cell apopt,MPTP counter,others
Cc1ccccc1CN1CCC(N2CCC(C(=O)NCC3CCCO3)CC2)CC1 (centres undefined),30,1,2,2,-7,1,/,
O=C(NNC(=S)Nc1cccc(C(F)(F)F)c1)c1ccc(Cl)cc1Cl,8,67*,101*,20*,45,8,89*,
O=[N+]([O-])c1cc(CS(=O)(=O)Oc2ccc(Cl)cc2)c(O)c([N+](=O)[O-])c1,-11,2,74*,-4,1,/,59*,
COc1ccc(NC(=S)NC(NC(=O)c2ccc(Cl)cc2Cl)C(Cl)(Cl)Cl)c([N+](=O)[O-])c1 (centres undefined),30,50*,87*,11*,/,/,54*,
CCN(CC)C(=O)c1ccc(COc2ccc(Cl)c(C)c2)o1,4,-4,91*,-1,6,10,85*,
O=C(O)c1cccc(NC(=S)NC(NC(=O)c2ccco2)C(Cl)(Cl)Cl)c1 (centres undefined),20,-6,0,2,-10,-5,/,
CN(C)CCC(=O)N1c2ccccc2Sc2ccc(C(F)(F)F)cc21,26,0,0,0,11,-3,/,
O=C(CSc1nc2ccccc2o1)Nc1ccc(N2CCOCC2)c(Cl)c1,-121,1,97*,-1,0,4,93*,
O=C(NCc1ccc2c(c1)OCO2)c1cc(-c2cc(Cl)ccc2O)n[nH]1,26,-6,64*,11*,-8,4,62*,
Cc1csc2c(N3CCN(C(=S)Nc4ccc(C(F)(F)F)cc4)CC3)ncnc12,28,35,97*,8,20,-4,92*,
CC(C)(C)C(C(=O)Oc1ccccc1)c1ccccc1 (centres undefined),7,/,8,-1,-1,3,/,
CCN(CC(=O)Nc1c(F)cccc1F)C(=O)c1ccc(S(=O)(=O)N2CCC(C)CC2)cc1,19,/,3,0,/,6,/,
O=C1CC(c2ccccc2)=NN1c1nc(-c2ccccc2)cs1,4,?,67*,2,44,-1,42*,
COc1ccc(CCNC(=O)C2CCN(C(=O)c3ccc(Br)cc3)CC2)cc1OC,-14,0,1,-1,-3,-4,/,
Cc1ccc(NC(=O)C(C)c2ccc(-c3ccccc3)c(F)c2)cc1 (centres undefined),35,39,89*,5,42,56,110*,
Cc1cc(OCC(=O)Nc2ccc(CN3CCCCC3)cc2)ccc1Cl,12,11,63*,-2,-1,/,3,MPTP abs DR=11*;MPTP counter DR=26*
O=C(Nc1ccccc1Br)C1CCC(=O)N1Cc1ccccc1Cl (centres undefined),-12,-4,66*,-1,14,-3,78*,
CCOC(=O)c1c(CSc2ccccc2)n(C)c2cc(Br)c(OC)c(O)c12,13,-8,0,-1,35,14,/,
CCN(CC)C(=O)C1=C(C)N(CCC2=CCCCC2)C(=O)C(CC(=O)NCc2cccc3ccccc23)C1 (centres undefined),/,/,-2,/,/,/,/,
N#C/C(=C\c1ccc(O)c([N+](=O)[O-])c1)c1nc2ccccc2s1,/,17,91*,-2,/,/,64*,
CC(C)(O)C(=O)NNC(=S)Nc1cccc(C(F)(F)F)c1,-9,-6,-2,-2,-6,6,/,
COc1ccccc1C(=O)NNC(=S)NC(=O)c1sc2ccccc2c1Cl,44,94*,98*,-3,/,0,-11,
CC1CN(C(=O)CCCN2C(=O)c3ccccc3C2=O)CC(C)O1 (centres undefined),15,-1,0,-1,/,/,/,
CC(=O)Nc1ccc(S(=O)(=O)Nc2ccc3c(c2)OCCO3)cc1Cl,15,0,79*,1,0,11,58*,
COc1ccc(NC(=S)NC(NC(=O)/C=C/c2ccccc2)C(Cl)(Cl)Cl)cc1 (centres undefined),39,17,96*,5,14,/,65*,
SMILES,Mdm2-MdmX inh,SKKanGAS inh,MPTP inh,NR3A LBD binder,CSC inhib,Beta cell apopt,MPTP counter,others
CC(C)CCN1CCN(Cc2ccc(Sc3nncn3C)o2)CC1CCO (centres undefined),34,-13,1,1,-1,-9,/,
Cc1onc(-c2ccccc2)c1CNS(=O)(=O)c1cccc(Br)c1,-3,-4,-2,1,-1,3,/,
CC(OC(=O)CCc1nc2ccccc2c(=O)[nH]1)C(=O)c1ccc(C(C)(C)C)cc1 (centres undefined),3,9,96*,-3,-3,-4,86*,
CCn1nc(C(=O)OCC(=O)c2ccc(F)cc2)c2ccccc2c1=O,2,-1,-1,-1,4,-3,/,
Cc1csc2c(N3CCN(C(=O)Nc4ccc(Cl)c(Cl)c4)CC3)ncnc12,19,62*,88*,9,11,-3,80*,
C/C(=N\NC(=O)C(=O)Nc1ccc(C)c(Cl)c1)c1ccncc1,6,-6,55*,2,-11,21,8,MPTP abs DR=1.5*;MPTP counter DR=<2.5*
Cc1ccc2[nH]c3c(c2c1)CCN(C)C3,24,-4,1,-1,-2,2,/,
COc1cc(NS(=O)(=O)c2ccc(C)cc2C)cc(OC)c1OC,36,-3,84*,2,10,/,72*,
CCN(CC(=O)NCc1ccc(F)cc1)C(=O)/C=C/c1ccc(OC)cc1,6,-3,-2,-3,-2,-4,/,
CCOc1ccccc1NC(=O)c1ccc(OCC)c([N+](=O)[O-])c1,-7,-10,-1,0,-11,0,/,
O=[N+]([O-])c1ccc(S(=O)(=O)Nc2nc3ccccc3nc2Nc2ccccc2)cc1,25,1,106*,-7,6,12,86*,
O=C(CNC(=O)c1ccccc1Br)N/N=C/c1ccccc1O,14,0,-2,-2,/,0,/,
CCC(=O)N1CC2(CC(c3cccc(NC(=O)CC(c4ccccc4)c4ccccc4)c3)=NO2)C[C@H]1C(N)=O (some centres undefined),-2,-2,-2,-3,-3,1,/,
Cc1cccc(-n2ncc3c2CCCC3NC(=O)c2ccncc2)c1C (centres undefined),/,/,86*,/,/,/,90*,
